This is an account of results in PubChem BioAssay (EPA / NIEHS).

A short description of assay [1]: CCTE_Shafer_MEA_dev_interburst_interval_mean: CCTE's Neural Network Formation Assay for Mean Interburst Interval, Shafer Lab (AID 2284046).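 Also: well-mean interburst interval of bursting electrodes as AUC over four recording days; curve fitted for decrease in interburst interval relative to DMSO.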 The essentials:
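Primary rat cortical neurons on PEI-coated 48-well MEA plates (laminin added with cells at plating) (16 electrodes/well), exposed from plating day 0 with renewal at DIV 5 and 9. Mean inter-burst interval averaged over bursting electrodes, AUC across days 5, 7, 9, 12; DMSO baseline.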

The nature of assay [2]: CCTE_Shafer_MEA_dev_inter_network_spike_interval_mean: CCTE's Neural Network Formation Assay for Mean Inter-network Spike Interval, Shafer Lab (AID 2284047).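 As to AC50: potency for a decrease in mean inter-network spike interval below DMSO.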 The essentials: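 Mean time between consecutive network-spike peaks, recorded extracellularly (adaptive spike detection) on DIV 5, 7, 9 and 12, summarized as trapezoidal AUC. Rat cortical cultures on MEAs dosed continuously days 0–12, re-dosed at feeds; loss-of-signal fit relative to DMSO.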

Assay [3] is described as follows: CCTE_Shafer_MEA_dev_network_spike_number: CCTE's Neural Network Formation Assay for Number of Network Spikes, Shafer Lab (AID 2284048).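 Also: synchronized bursts across electrodes counted on days 5 7 9 12 and integrated as AUC.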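 As to AC50: fit as a loss of signal meaning fewer network spikes than DMSO.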 The essentials: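 Number of network spikes (coordinated firing across electrodes) recorded on days 5, 7, 9 and 12 and summarised as area under the curve. Rat cortical cultures on MEA, continuous compound exposure with full medium/treatment exchange at DIV 5 and 9.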

A short description of assay [4]: CCTE_Shafer_MEA_dev_network_spike_peak: CCTE's Neural Network Formation Assay for Mean Number of Electrodes in Network Spike, Shafer Lab (AID 2284049).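 As to AC50: fitted for loss of signal meaning fewer electrodes in network spikes than DMSO.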 In outline: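 Rat cortical primary culture, 1.5 x 10^5 cells/well, 48-well MEA (16 electrodes/well). Dosing day 0 through DIV 12, full media/compound exchange DIV 5, 9. AxIS adaptive spike detection; AUC over days 5/7/9/12; loss-of-signal vs DMSO.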

Assay [5] is described as follows: CCTE_Shafer_MEA_dev_spike_duration_mean: CCTE's Neural Network Formation Assay for Mean Spike Duration, Shafer Lab (AID 2284051).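 As to AC50: potency for a decrease in mean network spike duration versus DMSO.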 The essentials: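 Spontaneous activity was recorded on days 5, 7, 9 and 12 from rat cortical cultures grown on microelectrode arrays and dosed continuously from day 0, with media and compound renewed after the DIV 5 and 9 recordings. Network-spike duration was collapsed by area under the curve.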

The nature of assay [6]: CCTE_Shafer_MEA_dev_network_spike_duration_std: CCTE's Neural Network Formation Assay for Standard Deviation of Network Spike Duration, Shafer Lab (AID 2284052).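 Also: hits are decreases in network spike duration SD versus DMSO vehicle.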 In outline: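 Network spike duration variability was collapsed across recordings on days 5, 7, 9 and 12 by trapezoidal area-under-curve and fitted downward against DMSO. Cultures were rat cortical neurons on PEI-coated MEA plates, dosed continuously from plating, refed with compound DIV 5/9.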

A short description of assay [7]: CCTE_Shafer_MEA_dev_per_network_spike_spike_number_mean: CCTE's Neural Network Formation Assay for Mean Number of Spikes in a Network Spike, Shafer Lab (AID 2284053).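 As to AC50: fitted as decrease in spikes per network spike relative to DMSO.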 In outline: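 Mean spike count within each network spike, taken in a 0.05 s window at its peak, was recorded on days 5, 7, 9 and 12 and integrated as trapezoidal area under the curve. Rat cortical cultures on MEA plates received continuous compound from day 0, refreshed at medium changes on DIV 5 and 9.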

Assay [8] can be described thus: CCTE_Shafer_MEA_dev_per_network_spike_spike_percent: CCTE's Neural Network Formation Assay for Percent of Spikes in a Network Spike, Shafer Lab (AID 2284054). The essentials: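 Metric: fraction of spikes falling in a 0.05 s window at network-spike peaks. Recordings were made on days 5, 7, 9 and 12 and collapsed by trapezoidal AUC. Cultures were rat cortical neurons on MEA plates, dosed continuously from plating, re-dosed at media changes.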

Assay [9] relates to DIO2 (gene 1734). Kind of assay: CCTE_GLTED_hDIO2: CCTE's human Deiodinase 2 (DIO2) Inhibition Assay, Great Lakes Toxicology and Ecology Division (GLTED) Lab (AID 2284050; active = hit-call score of the fitted dose curve at least 0.9, where 1 is the maximum). The essentials:
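Readout: absorbance from Sandell-Kolthoff detection of free iodide released by human DIO2 during a 3 h incubation with chemical. Cell-free format, n=3; activity fitted relative to DMSO negative control.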

The test system of assay [10] is DIO3 (gene 1735). The assay can be described thus: CCTE_GLTED_hDIO3: CCTE's human Deiodinase 3 (DIO3) Inhibition Assay, Great Lakes Toxicology and Ecology Division (GLTED) Lab (AID 2284055; active = hit-call score of the fitted dose curve at least 0.9, where 1 is the maximum;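 also: potency is for inhibition seen as loss of released iodide signal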). Here is the method:
CCTE_GLTED_hDIO3 is a cell-free, single-readout assay designed to test the inhibitory activity of chemicals toward human iodothyronine Deiodinase type 3 (DIO3) enzyme. Enzyme is incubated in presence of test chemical for 3 hours during which uninhibited enzyme liberates free iodide from substrate. Free iodide is measured in a second step using the Sandell-Kolthoff method.CCTE_GLTED_hDIO3 is the assay component measured from the CCTE_GLTED_hDIO3 assay. It is designed to make measurements of enzyme activity, a form of enzyme reporter, as detected with absorbance signals by spectrophotometry.Data from the assay component CCTE_GLTED_hDIO3 was analyzed into 1 assay endpoint. This assay endpoint, CCTE_GLTED_hDIO3, was analyzed in the positive analysis fitting direction relative to DMSO as the negative control and baseline of activity. Using a type of enzyme reporter, loss-of-signal activity can be used to understand changes in the enzymatic activity as they relate to the gene DIO3. Furthermore, this assay endpoint can be referred to as a primary readout, because the performed assay has only produced 1 assay endpoint. To generalize the intended target to other relatable targets, this assay endpoint is annotated to the 'deiodinase' intended target family, where the subfamily is 'deiodinase Type 3'.
[…] assay, developed at Great Lakes Toxicology and Ecology Division (GLTED) within the EPA's Center for Computational Toxicology and Exposure (CCTE), is designed to test the chemicals' ability to inhibit DIO3. Assay uses human deiodinase type 3 (DIO3) enzyme produced with adenovirus expression system. Assay is based on iodide release measured by the Sandell-Kolthoff method and is run in 96-well plate format with assay plates run in triplicate (n=3). The method used for the deiodinase assay was largely based on Renko et al. (2012, 2015). These works describe the utilization of the SK reaction to measure deiodinase-liberated iodide in a 96-well-plate format. The SK reaction is based on the reduction of the yellow-colored cerium IV to the non-colored cerium III by arsenic, with the rate of this reaction increased in the presence of iodide in a concentration-dependent manner (Sandell and Kolthoff, 1937). Iodinated test chemicals can interfere as competitive inhibitors, or if the stock chemical has contaminating free-iodide present. Other chemicals, e.g.: nitrite, iron, and thiocyanate can interfere with the Sandell-Kolthoff reaction (see Sandell and Kolthoff, 1937).

Activity calls are given as the source filed them. The calls were made as follows, unless noted: active = hit-call score of the fitted dose curve at least 0.9, where 1 is the maximum; inactive = score below 0.9.

Regarding `CN(C)CCOC(c1ccccc1)c1ccccc1`, the compound was called inactive in assay [1], in assay [2], in [3], in [6] and in [7]. Besides, the half-maximal activity concentration (AC50) in [4] was 10 µM (active); in assay [5], 10 µM (active); in assay [8] it was 14 µM (active).

On to `CC(C)c1c(C(=O)Nc2ccccc2)c(-c2ccccc2)c(-c2ccc(F)cc2)n1CC[C@@H](O)C[C@@H](O)CC(=O)O`, for which the AC50 in [1] is 0.00832 µM (active); in assay [2], 0.00722 µM (active); in assay [3], 0.00574 µM (active); in assay [4] it was 0.00641 µM (active); in assay [5], 0.00474 µM (active); in assay [6], 0.00268 µM (active). Further, the values for the half-maximal activity concentration (AC50) in [7] and in assay [8] were 0.00816 µM (active) and 0.00821 µM (active), respectively.

Take `O=C(CC(=O)C(F)(F)C(F)(F)C(F)(F)F)c1cccs1`: the half-maximal activity concentration (AC50) was 5.43 µM (active) in assay [1]; 7.42 µM (active) in assay [4]; 7.7 µM (active) in assay [5]; 3.72 µM (active) in assay [7]; 3.48 µM (active) in assay [8]. The compound was classed as inactive in assay [2], in assay [3] and in assay [6].

As to `CN(CCO)S(=O)(=O)C(F)(F)C(F)(F)C(F)(F)C(F)(F)C(F)(F)C(F)(F)C(F)(F)C(F)(F)F`, the outcome in [1], in assay [2], in assay [3], in assay [4], in assay [5] and in assay [6] was inactive. The result in [7] and in assay [8] was inactive.

As for `O=CC(F)(F)C(F)(F)C(F)(F)F`, the call in assay [1], in assay [2], in [3], in assay [4], in assay [5] and in assay [6] was inactive. Also, the outcome in assay [7] and in [8] was inactive.

On to `O=C(F)C(F)(F)C(F)(F)C(F)(F)C(=O)F`, for which the compound was classed as inactive in assay [1], in [2], in assay [3], in [4], in assay [5] and in assay [6]. The outcome in assay [7] and in assay [8] was inactive.

As for `Nc1ccn([C@@H]2O[C@H](CO)[C@@H](O)C2O)c(=O)n1` (some centres not stated), the AC50 in [1] was 0.695 µM (active); in assay [3], 0.125 µM (active); in assay [4], 0.329 µM (active); in [5] it was 0.358 µM (active); in assay [6], 0.239 µM (active); in assay [7] it was 0.205 µM (active). Further, the half-maximal activity concentration (AC50) in assay [8] is 0.119 µM (active). For the same compound, in assay [2], the outcome was inactive.

On to `CCCCCCCCCCCCOS(=O)(=O)O`, for which the values for the AC50 in assay [9] and in assay [10] were 101 µM (active) and 99.6 µM (active), respectively.

With `Cc1cc(Cc2cc(C)cc(C(C)(C)C)c2O)c(O)c(C(C)(C)C)c1`, the concentration at half-maximal activity (AC50) was 97.6 µM (active) in assay [9] and 14.2 µM (active) in [10].

Consider `O=C(O)C(F)(F)OC(F)(F)C(F)(F)OC(F)(F)C(F)(F)OC(F)(F)C(F)(F)C(F)(F)C(F)(F)F`, for which the call in assay [1], in assay [2], in [3], in [4], in assay [5] and in [6] was inactive. The outcome in [7] and in [8] was inactive. The concentration at half-maximal activity (AC50) is 60.5 µM (active) in assay [9] and 37.1 µM (active) in [10].

Turning to `O=P(O)(O)CCC(F)(F)C(F)(F)C(F)(F)C(F)(F)C(F)(F)C(F)(F)C(F)(F)C(F)(F)F`, the AC50 was 8.6 µM (active) in assay [1]; 4.29 µM (active) in assay [3]; 4.22 µM (active) in assay [4]; 146 µM (active) in [9]; 7.74 µM (active) in [5]; 4.23 µM (active) in [7]. Besides, the AC50 in [8] was 5.38 µM (active). Besides, the compound was called inactive in [2] and in assay [6].

`CCCCCCCCCCCCOC(=O)c1cc(O)c(O)c(O)c1`: the AC50 in [9] is 82 µM (active); in assay [10], 6.66 µM (active).

For `O=C(OC(=O)C(F)(F)C(F)(F)F)C(F)(F)C(F)(F)F`, the call in [1], in assay [2], in [3], in assay [4], in [5] and in assay [6] was inactive. Moreover, the outcome in assay [7] and in assay [8] was inactive.

With `O=P(O)(O)CCC(F)(F)C(F)(F)C(F)(F)C(F)(F)C(F)(F)C(F)(F)F`, the outcome in assay [1], in assay [2], in assay [3], in [4], in assay [5] and in [6] was inactive. In addition, the compound was called inactive in [7] and in assay [8].

For `CC(=O)Nc1ccc(O)cc1`, the compound was classed as inactive in assay [1], in [2], in [3], in assay [4], in assay [5] and in [6]. Further, the outcome in [7] and in [8] was inactive.

For `CCCCCCCCCC=CCC1CC(=O)OC1=O` (configuration not stated), the concentration at half-maximal activity (AC50) in assay [9] is 64.3 µM (active); in assay [10], 27.2 µM (active).

For `O=C1NS(=O)(=O)c2ccccc21`, the call in assay [1], in assay [2], in assay [3], in [4], in assay [5] and in assay [6] was inactive. In addition, the call in assay [7] and in [8] was inactive.

Take `NC(=NCCCCCCN=C(N)/N=C(\N)Nc1ccc(Cl)cc1)/N=C(\N)Nc1ccc(Cl)cc1`: the AC50 is 13 µM (active) in [9] and 2.65 µM (active) in assay [10].

For orientation: AC50 means the concentration giving half of the maximal activity seen.
